# Test results: the supplement of paper PMC6555819
# Assays:
# Experiment in all cases: PBM binding z-score (relative to random genomic background probes); higher = stronger binding; sequences stand for … in GC…GCGATTGACAGCGTAGAATGAAGG
# [1] = system: FXR:RXRa (NR concentration 270 nM, RXRa partner concentration 90 nM)
# Summary of the method: (§1)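 Scanned fluorescence from custom Agilent 4×180K protein-binding microarrays was regression-normalized. Binding z-scores use random background probes as reference. Ligand-free nuclear receptor dimers were incubated on the arrays for 1 h and detected with antibodies against each partner (one per run).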
# [2] = system: LXRa homodimer (NR concentration 270 nM)
# Summary of the method: as §1
# [3] = system: LXRb homodimer (NR concentration 270 nM)
# Summary of the method: as §1
# [4] = system: PPARg:RXRa (NR concentration 180 nM, RXRa partner concentration 90 nM)
# Summary of the method: as §1
# [5] = system: PPARg:RXRa 270nM:90nM, anti-RXR (NR concentration 270 nM, RXRa partner concentration 90 nM)
# Summary of the method: as §1
# [6] = system: PPARg:RXRa 30nM:10nM, anti-RXR (NR concentration 30 nM, RXRa partner concentration 10 nM)
# Summary of the method: as §1
# [7] = system: PPARg:RXRa 90nM:30nM, anti-RXR (NR concentration 90 nM, RXRa partner concentration 30 nM)
# Summary of the method: as §1
# [8] = system: PPARg:RXRa DBDmut IVT, anti-RXR (DBD mutation: RXRa K156A/R161A, NR concentration 270 nM, RXRa partner concentration 90 nM)
# Summary of the method: as §1
# [9] = system: PPARg:RXRa IVT, anti-PPARg (NR concentration 270 nM, RXRa partner concentration 90 nM)
# Summary of the method: as §1
# [10] = system: PPARg DBDmut:RXRa IVT, anti-PPARg (DBD mutation: PPARg1 K132A/R137A, NR concentration 270 nM, RXRa partner concentration 90 nM)
# Summary of the method: as §1
# [11] = system: PPARg DBDmut IVT, anti-PPARg (DBD mutation: PPARg1 K132A/R137A, NR concentration 270 nM)
# Summary of the method: as §1
# [12] = system: PPARg homodimer (NR concentration 180 nM)
# Summary of the method: as §1
# [13] = system: PXR:RXRa (NR concentration 270 nM, RXRa partner concentration 90 nM)
# Summary of the method: as §1
# [14] = system: PXR homodimer (NR concentration 270 nM)
# Summary of the method: as §1
# [15] = system: RARa:RXR (NR concentration 270 nM, RXRa partner concentration 90 nM)
# Summary of the method: as §1
# [16] = system: RARa homodimer (NR concentration 270 nM)
# Summary of the method: as §1
# [17] = system: RARb:RXRa (NR concentration 270 nM, RXRa partner concentration 90 nM)
# Summary of the method: as §1
# [18] = system: RARb homodimer (NR concentration 270 nM)
# Summary of the method: as §1
# [19] = system: PPARa:RXRa (NR concentration 270 nM, RXRa partner concentration 90 nM)
# Summary of the method: as §1
Sequence,PBM binding z-score [1],PBM binding z-score [2],PBM binding z-score [3],PBM binding z-score [4],PBM binding z-score [5],PBM binding z-score [6],PBM binding z-score [7],PBM binding z-score [8],PBM binding z-score [9],PBM binding z-score [10],PBM binding z-score [11],PBM binding z-score [12],PBM binding z-score [13],PBM binding z-score [14],PBM binding z-score [15],PBM binding z-score [16],PBM binding z-score [17],PBM binding z-score [18],PBM binding z-score [19]
TAGCCTAGGTCATGGGCCAGTGTACCACGCGAAC,4.82,0.0441,-0.0634,4.13,3.87,1.39,2.66,1.74,3.43,0.332,0.203,1.42,1.6,-0.511,2.86,-0.252,4.01,3.09,
CCTACTGGACCAAGGTCATTGATCAGTCAAAGCA,3.24,1.96,0.618,2.11,2.77,0.593,1.95,2.03,2.23,0.0744,0.144,2.59,3.88,1.96,3.91,0.91,3.23,3.4,
CCTACTGGGCCATTCAGAGGGCATTGATCATATG,-0.338,0.468,-0.759,0.602,0.565,-0.432,-0.127,4.54,3.43,-0.276,-0.131,0.0332,,-0.0942,0.0322,-0.556,1.09,1.27,0.726
ACTTACGGCTCAACGAGGTTATAGCACGCGTATA,0.333,0.28,0.162,0.821,-0.0206,-0.186,-0.0465,-0.0346,0.0544,0.327,0.825,0.463,0.645,0.358,0.812,-0.139,0.165,0.526,0.734
AGAATGAGGTTACTAAAGATCAGGGAAACGCTTG,1.18,0.111,0.0247,1.81,1.58,0.706,1.07,3.7,2.84,0.939,0.661,0.271,0.942,0.152,1.21,0.392,1.51,0.777,
CCTACTGGGCCACTAAAGGTCATTGATTCAGTGA,3.27,8.29,1.27,4.06,4.89,2.26,4.15,5.49,5.37,0.801,0.225,3.43,5.12,1.79,5.18,1.26,3.89,4.55,
TAGCCTAGGTTATGGGCCAGTATACCACGCGAAC,-0.238,-0.332,-0.441,0.643,0.89,-0.0157,0.388,0.121,0.996,-0.249,-0.26,0.0998,-0.0911,-0.214,0.27,-0.107,0.734,0.24,
TCTAGTTGGTCTAAGGTCACACACTCGAAATGCG,4.14,2.63,1.6,5.15,6.51,5.71,6.57,2.2,3.51,1.67,1.64,4.05,4.79,2.22,5.04,2.5,3.76,4.29,
AATACAAGGTCATCGTAGGCCAGAGTACGCACAG,7.64,6.1,3.33,6.55,5.94,2.73,5.04,3.93,4.7,0.979,1.37,2.81,4.87,2.13,4.63,1.33,5.15,4.19,
CAAACTAGTTCAAGAGGTCAAAGTCCGCTTCCCG,5.96,8.11,2.39,3.84,5.47,2.85,4.8,2.43,2.96,-0.123,0.442,5.22,5.97,5.56,6.53,2.22,4.52,4.85,5.38
AATACAGGGTCATCGTAGGTCAGAGTACGCACAG,7.7,5.76,1.95,7.46,6.38,3.55,5.23,3.26,5.07,3.45,1.68,3.34,,1.57,6.33,1.7,4.69,4.58,6.23
ATATGTAGGTTATCGGGTCATACAGTTTGCGCAT,3.18,1.45,1.35,7.64,6.2,4.38,5.61,7.63,7.62,3.33,1.78,2.48,3.54,2.74,4,1.32,2.75,3.17,5.09
GGAACGAGGGCATTCGAGTTCATAGCATGGCGAT,3.41,6.2,-0.617,1.4,1.33,-0.096,0.725,2.82,2.61,0.143,-0.584,0.888,,14,2.84,-0.506,2.75,2.4,2.7
AGAATGAGGTTACCAAAGGTCAGGGAAACGCTTG,6.02,8.17,0.893,5.51,5.63,3.27,4.99,4.16,4.54,1.08,0.912,4.43,6.1,1.49,6.53,1.28,4.91,5.13,
AATACAGGGTGACTAGGCCAGAGTAGGTACGAAT,0.201,0.00715,-0.0758,2.6,2.06,0.461,1.08,2.23,3.48,1.24,0.872,0.246,0.11,0.336,0.341,0.259,0.856,0.729,
TAGCCTAGGTCATTCAGGGGCAAGTATAGAAAGC,5.65,2.15,1.41,2.47,2.67,0.449,1.87,1.93,3.07,0.118,0.778,1.7,5.54,0.783,3.46,0.682,3.81,3.46,3.84
GATATAGGGTCAGCTAGAGGCCAGAGTATGGAAA,5.03,0.0568,-0.307,4.09,3.86,1.25,2.44,2.49,3.12,0.476,0.427,1.99,3.23,0.376,4.57,0.593,4.34,3.75,4.76
CCTACTGGGCCATTCAGAGGTCAATGATCATATG,2.47,4.81,0.521,2.59,3.02,0.908,2.2,4.08,4.62,0.0847,-0.339,1.92,3.89,0.827,3.93,0.374,3.42,4.28,
TACCCTAGGTCATTCAGGGGCCAGTATAGAAAGC,4.73,8.12,4.99,2.52,2.63,0.859,2.15,1.8,3.23,-0.205,0.64,2.57,2.68,0.936,3.65,0.569,4.13,3.8,
CCTTACGGGTCAAGGTTATAGCCCGGGTGGTACG,5.51,0.231,-0.334,4.06,4.86,1.37,3.74,1.8,3.44,-0.234,-0.862,1.69,3.43,0.303,4.46,0.676,4.33,3.8,
TAGCCTAGGTCATTCAGGGGCCAGCATAGAAAGC,4.87,0.45,0.706,2.37,2.62,0.723,1.28,2.03,2.78,0.63,0.0516,1.32,2.37,-0.172,3.95,-0.134,3.92,3.42,
CCGAGTTGGTCAAGGTCACACACGCTATAGGTAC,4.37,1.98,0.352,3.12,3.37,0.931,2.65,1.59,3.09,0.702,0.995,3.6,4.94,5.4,4.96,2.02,4.17,4.42,
TACCCTAGGTCATTGGGCCAGTATAGTACGCATC,4.66,8.18,3.83,4.27,4.04,1.23,2.96,3.2,4.36,0.464,0.484,1.89,1.94,0.578,2.56,0.228,3.87,3.25,
GTTACAGGGTCAAGGCCAGAGTACGCGTATTGAT,6.43,0.317,0.463,5.4,5.66,2.09,4.49,3.09,4.35,0.698,0.735,2.94,3.92,0.672,4.89,0.693,4.52,4.1,
CCTACTGGGCCACGAAAGGCCATTGATTCAGTGA,-0.0775,-0.396,-0.835,1.34,1.21,-0.199,0.589,5.23,5.01,-0.487,-0.189,0.0675,0.149,-0.378,0.18,-0.712,1.18,1.36,
ATCGAAAGGTCGACCAGGTGAGTATACACCGTTT,4.91,0.21,0.349,3.14,3.34,1.16,2.44,0.539,2.15,0.944,0.642,1.28,2.8,0.258,3.62,0.621,3.98,2.97,
CCTCGGAGGACAACAGGAGGTCATAGCTGCCAGA,2.31,4.2,-0.0136,0.961,1.16,0.00805,0.459,0.281,0.613,-0.597,-1.12,1.63,3.72,1.1,3.52,0.48,2.93,3.71,
GCTGCTAGTTCAACTGATGGTCAGCTAAAGCTCG,-0.0566,-0.53,-0.641,-0.618,-0.212,-0.685,-0.415,-0.111,-0.512,-0.37,-1.33,-0.347,0.398,-0.4,0.418,-1.04,1.62,1.21,
